This is part of a sample that, as a whole, favours compounds with a hit. Of some 83,000 tested, about 20% had one in any assay.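 Plates (96-well) were seeded with cells, treated with compound at one concentration, and incubated for 48 hours before percent growth was determined.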 A number with no mark means an inactive call. Activity calls are given as the source filed them. The calls were made as follows: active = growth percent below 10; inactive = the rest.

This assay has as its system CCRF-CEM leukemia. The assay is described as follows: NCI-60 one-dose screen, 48 h (100 = growth as untreated, 0 = no growth, -100 = all killed). The settings on record: 10 µM unless noted.
Turning to `COc1cc2c(cc1O)CC[C@@H]1[C@@H]2CC[C@]2(C)[C@@H](NCCN(C)C)CC[C@@H]12`, the growth was -71.8% (active).
The result for `COc1cccc2c1C(=O)c1c(O)c3c(c(O)c1C2=O)C[C@](O)(C(=O)CO)C[C@H]3O[C@@H]1C[C@@H](NC(=O)CCCN(C)C2(c3ccc(F)cc3)CC3CCC2C3)[C@H](O)[C@@H](C)O1` (stereo partly drawn) reads -29% (active); that for `O=c1cc(CSc2nnc(SCc3cc(=O)oc4c3ccc3ccccc34)o2)c2ccc3ccccc3c2o1`, 105%.
The result for `COc1cc2c(cc1O)CC[C@@H]1[C@@H]2CC[C@]2(C)[C@@H](OCCN(C)C)CC[C@@H]12` reads 10.3%; that for `COc1ccc(-c2nnc(SCC(=O)c3ccc(Cl)cc3)o2)cc1`, 114%.
The result for `NC(=NCCCOc1ccc(Cl)cc1)Nc1ccc(C(F)(F)F)cc1` reads 3.2% (active).
`CCCCC[C@H]1C/C=C2/C(=O)C=C[C@@H]2C/C=C\CCCC(=O)O1`: the growth was -0.835% (active).
The result for `CNC(=O)c1cc(Oc2ccc(NC(=O)Nc3ccc(Cl)c(OC(F)(F)F)c3)c(F)c2)ccn1` reads 30.1%; that for `COc1ccc2c(c1)C(=O)/C(=C/c1cccnc1)CC2`, 68%; that for `COc1cccc(-c2nc(SCC(=O)Nc3ccc(C(=O)/C=C/c4ccc(OC)c(OC)c4)cc3)[nH]c(=O)c2C#N)c1`, 90%.
The result for `CCCn1c(=O)[nH]c(N)c([C@H]2c3ccccc3Oc3[nH]c(=O)n(CCC)c(=O)c32)c1=O` reads 14.3%.
The result for `C=C1C(=O)O[C@H]2[C@H]1CC/C(COC(=O)NCc1ccc(OC)c(OC)c1)=C\CC[C@@]1(C)O[C@@H]21` reads -7.86% (active); that for `N#CN1CC[C@H](C(=O)Nc2cc3cc(C(N)=O)ccc3cn2)C1`, 7.66% (active).
Consider `O=C1c2c(O)cc(O)cc2-c2c(-c3ccc(O)cc3)oc3cc(O)cc1c23`, for which the growth is 6.03% (active).
The result for `O=C1/C(=C/c2ccccc2O)N=C2SCCCN12` reads 131%.
The result for `COc1ccc(CN2c3ccccc3Sc3ccccc32)c(C(F)(F)F)c1` reads 10.5%; that for `COc1ccc(-c2nc(SCC(=O)Nc3ccc(C(=O)/C=C/c4ccc(Cl)cc4)cc3)[nH]c(=O)c2C#N)cc1`, 94.2%; that for `COc1ccc2c(c1)CC/C(=C\c1cncc(Br)c1)C2=O`, 13.5%.
The result for `COc1ccc2c(c1)C(=O)/C(=C/c1ccccn1)CC2` reads -6.73% (active).
`Cc1nc(Nc2ccc(F)c(Cl)c2)sc1C(=O)O`: the growth is 9.7% (active).
The result for `CCOC(=O)c1sc(Nc2ccc(Cl)cc2)nc1C` reads 17.8%; that for `CC(=O)c1cc(C(=O)c2ccc3c(c2)Sc2ccccc2N3)n2ccccc12`, 5.4% (active).
The result for `CC(=O)O[C@H]1C(=O)[C@@]2(C)[C@H]([C@H](OC(=O)c3ccccc3)[C@]3(O)C[C@H](OC(=O)[C@H](OC(=O)CCC(=O)OC4CCC(S/N=C(N)/N=C(\N)N(C)C)CC4)[C@@H](NC(=O)c4ccccc4)c4ccccc4)C(C)=C1C3(C)C)[C@]1(OC(C)=O)CO[C@@H]1C[C@@H]2O` (stereo partly drawn) reads 17.5%.
The result for `CC(=O)OC[C@H]1O[C@H](OC(C)=O)[C@H](NC(=O)/C=C/CCl)[C@@H](OC(C)=O)[C@@H]1OC(C)=O` reads 24.6%.
`COc1cc(-c2nc(C(=O)NCC(=O)NO)nn2-c2ccc(Cl)cc2)cc(OC)c1OC`: the growth was 107%.
The result for `C=C1C(=O)O[C@H]2[C@H]1CC/C(COC(=O)NCCc1ccc(OC)c(OC)c1)=C\CC[C@@]1(C)O[C@@H]21` reads -8.78% (active); that for `CC/C=C\C[C@H](O)C/C=C1/C(=O)C=C[C@@]1(C)C/C=C\CCCC(=O)OC`, 108%.
The result for `Cc1ccc2oc(=O)cc(C3c4ccc([nH]4)C(c4cc(=O)oc5ccc(C)cc45)c4ccc([nH]4)C(c4cc(=O)oc5ccc(C)cc45)c4ccc([nH]4)C(c4cc(=O)oc5ccc(C)cc45)c4ccc3[nH]4)c2c1` (stereo not drawn) reads -18% (active); that for `COc1cccc2c1C(=O)c1c(O)c3c(c(O)c1C2=O)C[C@](O)(C(=O)CO)C[C@H]3O[C@@H]1C[C@@H](NC(=O)CCCCCN(C)C2(c3ccc(F)cc3)CC3CCC2C3)[C@H](O)[C@@H](C)O1` (stereo partly drawn), -22.2% (active); that for `NC(=NCCCC1(c2ccccc2)CCCC1)Nc1ccc(Cl)cc1`, 4.14% (active).
The result for `CCC#CC[C@H](O)C/C=C1/C(=O)C=C[C@@H]1C/C=C\CCCC(=O)OC` reads -8.8% (active); that for `O=c1oc2c(C(F)(F)F)cccc2cc1-c1csc(Nc2ccc(OCCF)cc2)n1`, 5.28% (active); that for `CNC(=O)c1cc(Oc2ccc(NC(=O)Nc3ccc(Cl)c(SC)c3)c(F)c2)ccn1`, 40.7%.
`c1ccc2[nH]c(-c3ccc(Nc4nc(N5CCCC5)nc5[nH]ncc45)cc3)nc2c1`: the growth is -29.7% (active).
The result for `CC/C=C\C/C=C\C[C@H]1C/C=C2/C(=O)C=C[C@@H]2C/C=C\CCC(=O)O1` reads -5.47% (active); that for `COc1ccc(CN2c3ccccc3Sc3ccccc32)cc1O`, 8.29% (active); that for `CCOc1ccc(-n2nc(C(=O)Nc3cc(OC)c(OC)c(OC)c3)nc2-c2cc(OC)c(OC)c(OC)c2)cc1`, 66.5%.
The result for `CC/C=C\C[C@H]1C/C=C2/C(=O)C=C[C@H]2C/C=C\CCCC(=O)O1` reads -6.1% (active).

The values above are taken from PubChem BioAssay (NCI).
